Laboratory results: PubChem BioAssay (NCATS)
Values joined by “and” are separate entries in the source; they are usually repeats but may differ in a detail not shown here. Identical values can stand only once. Unmarked numbers belong to inactive results. Records with an inconclusive call do not appear. Active and inactive are the calls of the source. Unless noted, calls follow the shape of the dose curve; as a rule, active = well fitted curve in either direction with a large enough effect (not every such curve was filed as active); inconclusive = small, poorly fitted or top-dose-only effect, or another doubt; inactive = flat fitted curve, though single readings scatter.

Experiments:
[1] = AP1 Signaling Pathway (AID 357); conditions: ME-180 AP-1-bla reporter, EGF-induced, beta-lactamase ratio, 5 h;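 also: ME-180 reporter cells stimulated with EGF at its EC50 level; % is scaled to controls: 0 for no effect and ±100 for the full control effect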
Procedure, shortened: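 AP-1-bla ME-180 cells, Opti-MEM + 0.5% dialyzed FBS, plated overnight 37 °C. Cpd titration + EC50 EGF, 5 h 37 °C. CCF4 2.5 h RT; ex 405, em 460/530 ratio → %activity, AC50.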

[2] = target: Cytochrome P450 1A2 (Homo sapiens) (UniProt P05177); assay: p450-cyp1a2 (AID 410; calls by dose curve; also: potency is read from the fitted curve at half-maximal effect;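 as to activity change, negative = inhibition: -100% = full effect of reference inhibitor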)
Sequence of Cytochrome P450 1A2 (Homo sapiens) (P05177 whole entry, looked up): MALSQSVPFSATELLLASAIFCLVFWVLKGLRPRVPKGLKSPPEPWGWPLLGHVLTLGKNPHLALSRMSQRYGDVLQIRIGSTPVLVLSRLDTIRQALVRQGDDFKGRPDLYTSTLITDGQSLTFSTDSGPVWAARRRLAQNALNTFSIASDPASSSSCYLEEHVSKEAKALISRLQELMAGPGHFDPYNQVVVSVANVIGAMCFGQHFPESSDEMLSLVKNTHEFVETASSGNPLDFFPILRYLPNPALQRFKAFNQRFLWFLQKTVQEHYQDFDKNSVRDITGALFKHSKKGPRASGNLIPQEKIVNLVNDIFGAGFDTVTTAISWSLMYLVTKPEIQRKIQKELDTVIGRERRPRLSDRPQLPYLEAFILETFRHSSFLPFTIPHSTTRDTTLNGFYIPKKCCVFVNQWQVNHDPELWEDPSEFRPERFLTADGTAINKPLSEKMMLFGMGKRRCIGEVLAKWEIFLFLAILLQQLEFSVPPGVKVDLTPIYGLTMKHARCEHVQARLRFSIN
Procedure, shortened: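 Inhibition was calculated relative to 57 uM furafylline (full inhibition). The reaction used human CYP1A2 at 20nM with Luciferin-ME at its Km, 100uM, driven by an NADPH-regenerating system for 60 min at room temperature.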

[3] = NFAT Signaling Pathway (AID 444); conditions: Jurkat NFAT-bla M1, carbachol, beta-lactamase ratio, 5 h; at 7.69 µM (top of the series) unless noted;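 also: carbachol stimulus at about its EC50 of 1 µM final; % is scaled to controls: 0 for no effect and ±100 for the full control effect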
Procedure, shortened: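 Jurkat cells carrying an NFAT-driven β-lactamase reporter and co-transfected muscarinic M1 receptor were treated with compound plus carbachol (1 uM final, an EC50 level) for 5 h at 37 °C. CCF4 loading followed for 1 h at RT; 460/530 nm ratio gave %activity.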

[4] = Stat Signaling Pathway (AID 446); conditions: ME-180 (cervical carcinoma) SIE beta-lactamase reporter, IL-6 stimulated, 5 h;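 also: ME-180 cervical cancer cells given 40 pM IL-6 alongside compound; SIE-controlled beta-lactamase reporter measured as 460/530 nm FRET emission ratio; % is scaled to controls: 0 for no effect and ±100 for the full control effect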
Procedure, shortened: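 IL-6/STAT signaling read in ME-180 cells via an SIE beta-lactamase reporter. Stimulus was 40 pM IL-6 (its AC50) for 5 hrs, so both activation and inhibition register.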

[5] = target: Glucocorticoid receptor (Homo sapiens) (UniProt P04150); assay: GR-GFP Redistribution (AID 450;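 active = compounds whose dose series gives a full or clear partial fitted curve of increased nuclear translocation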; also: potency is read from the fitted curve at half-maximal effect); conditions: U2OS GR-GFP nuclear translocation, laser cytometry, 2 h
Sequence of Glucocorticoid receptor (Homo sapiens) (P04150 whole entry, looked up, the tested form may be a part): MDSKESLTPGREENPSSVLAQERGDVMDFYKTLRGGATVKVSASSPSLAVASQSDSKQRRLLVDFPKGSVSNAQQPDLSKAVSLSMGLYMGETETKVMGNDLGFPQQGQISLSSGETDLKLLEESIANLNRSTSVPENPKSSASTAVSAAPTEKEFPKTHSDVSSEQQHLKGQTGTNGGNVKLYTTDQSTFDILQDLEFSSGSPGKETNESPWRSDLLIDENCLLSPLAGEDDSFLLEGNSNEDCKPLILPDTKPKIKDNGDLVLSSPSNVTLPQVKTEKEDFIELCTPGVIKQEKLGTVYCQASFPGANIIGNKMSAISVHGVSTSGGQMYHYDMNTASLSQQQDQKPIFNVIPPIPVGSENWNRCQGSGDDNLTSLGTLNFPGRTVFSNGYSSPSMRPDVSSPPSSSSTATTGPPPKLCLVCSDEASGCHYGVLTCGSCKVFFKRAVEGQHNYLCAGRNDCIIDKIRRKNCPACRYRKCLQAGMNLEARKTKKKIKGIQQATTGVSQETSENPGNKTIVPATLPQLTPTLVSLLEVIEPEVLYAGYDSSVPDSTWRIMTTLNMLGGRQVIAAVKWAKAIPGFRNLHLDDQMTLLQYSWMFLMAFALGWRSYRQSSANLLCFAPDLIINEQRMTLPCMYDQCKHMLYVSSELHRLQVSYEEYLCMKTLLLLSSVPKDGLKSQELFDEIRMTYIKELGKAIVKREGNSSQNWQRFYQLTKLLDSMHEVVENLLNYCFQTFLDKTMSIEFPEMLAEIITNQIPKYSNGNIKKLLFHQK

[6] = target: Glucocorticoid receptor (Homo sapiens) (UniProt P04150); assay: GR-EFC Redistribution (AID 451; calls by dose curve; also: potency is read from the fitted curve at half-maximal effect); conditions: CHO-K1 GR-EFC translocation, beta-gal luminescence, 2 h
Procedure, shortened: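 CHO-K1 cells stably expressing nuclear-localized β-gal enzyme acceptor and GR fused C-terminally to the enzyme donor fragment; ligand-driven nuclear translocation restores β-gal by complementation. Compounds titrated up to 46 uM final, 2 h at 37 °C; luminescence read.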

[7] = target: Mitogen-activated protein kinase 10 (Mus musculus) (UniProt Q61831); assay: JNK3 AlphaScreen Assay (AID 530);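 also: kinase came from lysate of stimulated human HepG2 cells; signal reports phosphorylation of biotinylated GST-cJun 1-79 at Ser73 with 10 µM ATP; % is scaled to controls: 0 for no effect and ±100 for the full control effect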
Procedure, shortened: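 JNK3 came from HepG2 lysates pre-activated with IL-1beta and TNF-alpha and phosphorylated biotinylated GST-cJun (1-79) at 10 uM ATP, pH 7.6, room temperature. Compounds were titrated. AlphaScreen signal used anti-phospho-cJun (Ser73) antibody.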

[8] = target: 3',5'-cyclic-AMP phosphodiesterase 4B (Homo sapiens) (UniProt Q07343); assay: qHTS Assay for Inhibitors of PDE-IV (AID 607; active = well fitted activation curve with a large enough effect in the main read-out, with a control signal flat, not every such curve was filed as active; also: % of control where 0% means no effect)
Sequence of 3',5'-cyclic-AMP phosphodiesterase 4B (Homo sapiens) (Q07343 whole entry, looked up): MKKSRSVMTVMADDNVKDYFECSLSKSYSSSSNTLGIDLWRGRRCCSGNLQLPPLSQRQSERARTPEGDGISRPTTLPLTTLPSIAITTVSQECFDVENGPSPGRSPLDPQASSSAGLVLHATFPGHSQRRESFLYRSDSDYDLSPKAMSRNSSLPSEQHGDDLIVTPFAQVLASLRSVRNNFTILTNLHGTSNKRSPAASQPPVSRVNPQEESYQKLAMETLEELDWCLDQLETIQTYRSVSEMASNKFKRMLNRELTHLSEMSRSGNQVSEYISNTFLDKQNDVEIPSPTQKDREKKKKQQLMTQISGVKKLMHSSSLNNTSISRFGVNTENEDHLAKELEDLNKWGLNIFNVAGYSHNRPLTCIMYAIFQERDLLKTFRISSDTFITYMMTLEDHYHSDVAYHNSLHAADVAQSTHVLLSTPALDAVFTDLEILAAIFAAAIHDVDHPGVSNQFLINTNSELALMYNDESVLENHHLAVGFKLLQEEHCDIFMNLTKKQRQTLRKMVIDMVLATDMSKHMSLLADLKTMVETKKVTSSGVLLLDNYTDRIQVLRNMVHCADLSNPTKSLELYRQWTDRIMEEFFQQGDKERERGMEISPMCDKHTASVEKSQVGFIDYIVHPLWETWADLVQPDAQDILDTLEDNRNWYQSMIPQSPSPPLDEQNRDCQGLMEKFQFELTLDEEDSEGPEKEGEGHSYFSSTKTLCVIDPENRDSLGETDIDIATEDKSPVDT
Procedure, shortened: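 Live HEK293 cells with a modified cyclic nucleotide-gated (CNG) channel report intracellular cAMP via membrane-potential dye fluorescence (ex 535/em 590 nm). Endogenous PDE-IV was targeted. Compounds were tested at up to 22.9 uM final; RO 20-1724 100 uM served as control.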

[9] = target: Guanine nucleotide-binding protein G(i) subunit alpha-1 (Homo sapiens) (UniProt P63096); assay: qHTS Assay for Inhibitors of RGS12 GoLoco Motif Activity (Green Fluorophore) (AID 879; active = well fitted curve in the direction sought with a large enough effect; an effect the other way counts as inactive or inconclusive;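 also: 0% = labeled peptide with Gαi1 and full inhibition = labeled peptide alone without protein; negative values mean loss of peptide binding seen as reduced polarization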)
Sequence of Guanine nucleotide-binding protein G(i) subunit alpha-1 (Homo sapiens) (P63096 whole entry, looked up): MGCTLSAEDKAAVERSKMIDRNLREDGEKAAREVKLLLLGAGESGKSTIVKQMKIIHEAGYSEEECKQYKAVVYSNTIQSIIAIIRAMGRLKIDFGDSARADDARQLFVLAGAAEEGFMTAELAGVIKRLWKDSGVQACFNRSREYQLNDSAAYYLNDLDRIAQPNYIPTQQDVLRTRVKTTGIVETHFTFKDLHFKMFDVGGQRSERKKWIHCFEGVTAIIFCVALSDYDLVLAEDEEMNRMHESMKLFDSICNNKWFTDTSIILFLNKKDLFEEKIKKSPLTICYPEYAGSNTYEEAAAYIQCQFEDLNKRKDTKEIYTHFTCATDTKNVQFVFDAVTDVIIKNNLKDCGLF
Procedure, shortened: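 Fluorescence polarization assay: 50 nM Gαi1 with 10 nM FITC-labeled RGS12 GoLoco peptide in 10 mM Tris pH 7.5, 150 mM NaCl, 0.1 mM GDP, 0.05% NP40, 10 min at room temperature with compound.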

[10] = target: Cytochrome P450 2D6 (Homo sapiens) (UniProt P10635); assay: qHTS Assay for Inhibitors and Substrates of Cytochrome P450 2D6 (AID 891; active = well fitted curve in the direction sought with a large enough effect; an effect the other way counts as inactive or inconclusive;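 also: luciferin methyl ether substrate demethylated by CYP2D6 with NADPH regeneration; % is scaled to controls: 0 for no effect and ±100 for the full control effect; nearly all actives have a fitted effect of over 60% in size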)
Procedure, shortened: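 Human CYP2D6 (5 nM) with 30 uM Luciferin-ME EGE (at Km) in 100 mM KPO4, compound preincubated 10 min, then NADPH regeneration system for 60 min at room temperature. Luciferin read by luminescence; normalized to 1.43 uM quinidine.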

[11] = target: Cytochrome P450 2C19 (Homo sapiens) (UniProt P33261); assay: qHTS Assay for Inhibitors and Substrates of Cytochrome P450 2C19 (AID 899; active = well fitted curve in the direction sought with a large enough effect; an effect the other way counts as inactive or inconclusive; also: % is scaled to controls: 0 for no effect and ±100 for the full control effect; nearly all actives have a fitted effect of over 60% in size)
Sequence of Cytochrome P450 2C19 (Homo sapiens) (P33261 whole entry, looked up): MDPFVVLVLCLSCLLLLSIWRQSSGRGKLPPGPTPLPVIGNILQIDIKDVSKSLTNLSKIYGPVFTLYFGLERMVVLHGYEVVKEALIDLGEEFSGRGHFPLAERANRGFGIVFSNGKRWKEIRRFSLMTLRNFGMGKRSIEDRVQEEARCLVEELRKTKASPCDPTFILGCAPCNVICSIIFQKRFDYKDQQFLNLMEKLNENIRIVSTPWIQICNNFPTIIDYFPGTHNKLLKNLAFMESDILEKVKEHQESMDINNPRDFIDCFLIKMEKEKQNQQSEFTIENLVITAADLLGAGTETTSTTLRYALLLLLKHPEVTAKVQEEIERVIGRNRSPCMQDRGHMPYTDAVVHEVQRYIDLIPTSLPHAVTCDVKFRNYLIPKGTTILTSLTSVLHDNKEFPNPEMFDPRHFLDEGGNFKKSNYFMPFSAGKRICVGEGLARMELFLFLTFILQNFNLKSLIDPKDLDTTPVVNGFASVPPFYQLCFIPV
Procedure, shortened: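 NADPH-dependent conversion of Luciferin-H EGE (10uM, at KM) by 5nM enzyme in 50mM KPO4, 60 min at 37C following 10 min compound preincubation. Stopped with luciferin detection buffer; luminescence read after 20 min.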

[12] = target: Muscarinic acetylcholine receptor M1 (Rattus norvegicus) (UniProt P08482); assay: qHTS Assay for Antagonists of Acetylcholine Muscarinic M1 Receptor: Kinetic Measurement of Intracellular Calcium Response (AID 943; active = well fitted curve in the direction sought with a large enough effect; an effect the other way counts as inactive or inconclusive;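 also: Fluo-4 calcium signal as peak divided by basal fluorescence over 4 min; nearly all actives have a fitted effect of over 75% in size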)
Sequence of Muscarinic acetylcholine receptor M1 (Rattus norvegicus) (P08482 whole entry, looked up): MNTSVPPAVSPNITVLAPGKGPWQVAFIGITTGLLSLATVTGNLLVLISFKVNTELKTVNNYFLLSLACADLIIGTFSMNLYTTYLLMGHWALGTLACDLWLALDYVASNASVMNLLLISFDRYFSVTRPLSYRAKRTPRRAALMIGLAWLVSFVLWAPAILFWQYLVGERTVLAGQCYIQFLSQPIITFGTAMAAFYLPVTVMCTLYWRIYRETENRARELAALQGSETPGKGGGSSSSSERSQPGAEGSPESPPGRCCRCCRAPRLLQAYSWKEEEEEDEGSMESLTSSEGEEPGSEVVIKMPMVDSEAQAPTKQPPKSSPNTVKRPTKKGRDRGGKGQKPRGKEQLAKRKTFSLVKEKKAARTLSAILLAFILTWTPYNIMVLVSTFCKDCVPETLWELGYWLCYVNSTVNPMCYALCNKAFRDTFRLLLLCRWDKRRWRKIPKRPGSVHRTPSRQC
Procedure, shortened: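 Intracellular calcium flux, recorded with Fluo-4 in a kinetic plate reader, served as signal; the response to carbachol at EC80 (100 nM final) was taken as maximal over minimal fluorescence after a 10 min compound pre-incubation in rat M1-CHO cells.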

[13] = target: Muscarinic acetylcholine receptor M1 (Rattus norvegicus) (UniProt P08482); assay: qHTS Assay for Antagonists of Acetylcholine Muscarinic M1 Receptor: Measurement of IP-One Response (AID 944; active = well fitted curve in the direction sought with a large enough effect; an effect the other way counts as inactive or inconclusive; also: nearly all actives have a fitted effect of over 75% in size)
Procedure, shortened: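 Steps: plate transfected CHO-M1 cells overnight; add test compound, 10 min; add carbachol (200 nM, EC80) in stimulation buffer with LiCl; incubate 30 min; add labelled IP1 tracer and anti-IP1 antibody in lysis buffer; read HTRF after 10 min.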

[14] = target: Pyruvate kinase (Leishmania mexicana) (UniProt Q27686); assay: qHTS Validation Assay for Inhibitors of Leishmania Mexicana Pyruvate Kinase (AID 945; active = well fitted curve in the direction sought with a large enough effect; an effect the other way counts as inactive or inconclusive;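 also: 0% = DMSO only neutral control wells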)
Sequence of Pyruvate kinase (Leishmania mexicana) (Q27686 2-499 E452W): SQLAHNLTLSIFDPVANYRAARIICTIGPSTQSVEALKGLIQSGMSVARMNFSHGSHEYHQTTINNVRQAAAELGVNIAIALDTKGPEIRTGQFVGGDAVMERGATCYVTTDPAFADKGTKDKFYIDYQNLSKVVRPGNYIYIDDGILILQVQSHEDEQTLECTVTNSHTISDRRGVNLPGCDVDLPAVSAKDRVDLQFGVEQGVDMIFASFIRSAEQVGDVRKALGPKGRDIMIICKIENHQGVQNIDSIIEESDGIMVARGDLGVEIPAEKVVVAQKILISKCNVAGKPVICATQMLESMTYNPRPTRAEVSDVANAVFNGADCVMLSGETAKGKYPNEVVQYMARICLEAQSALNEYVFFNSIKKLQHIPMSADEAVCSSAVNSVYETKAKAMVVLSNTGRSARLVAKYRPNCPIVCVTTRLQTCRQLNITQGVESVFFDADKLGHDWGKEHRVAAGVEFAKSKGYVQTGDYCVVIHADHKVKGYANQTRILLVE
Procedure, shortened: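 Eight-point qHTS titrations in triplicate, data normalized to DMSO neutral control. Reaction: 0.2 nM LmPYK E451W mutant, 0.5 mM PEP, 0.1 mM ADP, 7 mM MgCl2, pH 7.2, one hour at room temperature; luminescent ATP detection.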

[15] = target: Pyruvate kinase PKM (Homo sapiens) (UniProt P14618); assay: qHTS Assay for Activators of Human Muscle Pyruvate Kinase (AID 954; active = well fitted curve in the direction sought with a large enough effect, not every such curve was filed as active;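 also: 0% = uninhibited enzyme and -100% = no enzyme or full thiadiazolimine inhibition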)
Sequence of Pyruvate kinase PKM (Homo sapiens) (P14618 whole entry, looked up): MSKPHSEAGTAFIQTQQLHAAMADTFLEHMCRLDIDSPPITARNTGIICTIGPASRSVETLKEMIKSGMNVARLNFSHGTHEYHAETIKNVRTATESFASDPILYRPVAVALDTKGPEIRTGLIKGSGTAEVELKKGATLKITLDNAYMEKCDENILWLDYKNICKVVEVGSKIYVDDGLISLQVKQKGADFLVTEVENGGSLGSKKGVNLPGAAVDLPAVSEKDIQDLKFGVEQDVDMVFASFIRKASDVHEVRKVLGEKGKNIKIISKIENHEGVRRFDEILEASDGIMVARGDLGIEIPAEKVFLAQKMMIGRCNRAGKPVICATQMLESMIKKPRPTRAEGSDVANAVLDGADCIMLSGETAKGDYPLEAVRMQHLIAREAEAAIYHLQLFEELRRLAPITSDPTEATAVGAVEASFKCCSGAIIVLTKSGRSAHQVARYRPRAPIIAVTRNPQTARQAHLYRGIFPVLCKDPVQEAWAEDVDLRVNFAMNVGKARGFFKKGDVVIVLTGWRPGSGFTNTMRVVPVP
Procedure, shortened: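 Enzyme was run at intermediate activity so both inhibitors and activators could be detected. ATP formed from ADP and PEP by 0.1 nM human PKM2 during a 1 h room-temperature incubation was quantified by coupled luciferase luminescence.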

[16] = target: Alpha-galactosidase A (Homo sapiens) (UniProt P06280); assay: Counterscreen for Glucocerebrosidase Inhibitors: qHTS Assay for Human alpha-Galactosidase at pH 4.5 (AID 992; active = well fitted curve in the direction sought with a large enough effect; an effect the other way counts as inactive or inconclusive; also: 0% is about no effect)
Sequence of Alpha-galactosidase A (Homo sapiens) (P06280 whole entry, looked up): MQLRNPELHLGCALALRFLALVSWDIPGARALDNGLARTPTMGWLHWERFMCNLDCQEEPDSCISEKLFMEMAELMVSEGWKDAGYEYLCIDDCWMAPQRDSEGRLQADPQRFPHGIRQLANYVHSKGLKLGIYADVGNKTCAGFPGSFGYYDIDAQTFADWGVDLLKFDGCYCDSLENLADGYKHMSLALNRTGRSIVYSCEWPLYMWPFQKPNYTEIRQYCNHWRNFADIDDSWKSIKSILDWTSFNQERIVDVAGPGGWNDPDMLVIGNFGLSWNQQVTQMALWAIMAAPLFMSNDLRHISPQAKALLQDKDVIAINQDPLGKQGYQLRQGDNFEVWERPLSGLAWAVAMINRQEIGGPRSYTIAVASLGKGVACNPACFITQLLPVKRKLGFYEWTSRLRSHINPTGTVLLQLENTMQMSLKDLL
Procedure, shortened: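 Read-out is 4-methylumbelliferone fluorescence (365 nm excitation, 440 nm emission) after a pH 10 NaOH/glycine stop. Reactions held 2 nM enzyme and 80 uM substrate at pH 4.5 for 20 min at room temperature.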

[17] = target: alpha-glucosidase (Oryza sativa, rice) (UniProt Q653V4); assay: Counterscreen for Glucocerebrosidase Inhibitors: qHTS Assay for Rice alpha-Glucosidase at pH 5.0 (AID 997; active = well fitted curve in the direction sought with a large enough effect; an effect the other way counts as inactive or inconclusive;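 also: 0% = full activity with enzyme and -100% = basal without enzyme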)
Procedure, shortened: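 Rice alpha-glucosidase (4 nM final) with 400 uM 4-methylumbelliferyl-alpha-D-glucopyranoside in citrate buffer pH 5.0, 20 min at room temperature, stopped at pH 10; fluorescence 365/440 nm, compounds 0.7 nM–77 uM, AC50 from Hill fits.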

[18] = qHTS Assay for Identification of Small Molecule Agonists for Thrombopoietin (TPO) Signaling Pathway (AID 917; active = well fitted curve in the direction sought with a large enough effect; an effect the other way counts as inactive or inconclusive; also: % is scaled to controls: 0 for no effect and ±100 for the full control effect)
Procedure, shortened: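 Luminescence from a Glycoprotein IIb promoter–driven luciferase reporter served as read-out in murine Ba/F3 cells carrying the human TPO receptor. Cells, deprived of IL-3 overnight, received compounds with 26 pM TPO and were incubated 24 hrs at 37 C.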

[19] = target: Lysosomal acid glucosylceramidase (Homo sapiens) (UniProt P04062); assay: Glucocerebrosidase-p2 (AID 348; in the data active = potency below about 10 µM; also: potency is read from the fitted curve at half-maximal effect); conditions: purified GBA, blue fluorogenic substrate, 40 min
Procedure, shortened: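 Compounds titrated from 0.6 nM upwards against 0.2 nM enzyme in pH 5.9 citric acid/KH2PO4, taurocholate, tween-20; blue fluorogenic substrate 80 uM, 40 min room temperature, stopped and read Ex 365/Em 440 for AC50.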

[20] = at 7.69 µM (top of the series) unless noted

Q: For `CN(Cc1cc(C(C)(C)C)cc(Br)c1O)Cc1cc(C(C)(C)C)cc(Br)c1O`, which activity change, negative = inhibition [1, 20] is on record?
A: The activity change, negative = inhibition was -2.5%.

Q: And the Potency [2]?
A: The Potency was 3.16 µM (active).

Q: And the activity change, negative = inhibition [3]?
A: Its activity change, negative = inhibition is 11.8%.

Q: And the activity, negative = inhibition [4, 20]?
A: The activity, negative = inhibition was 7.17%.

Q: What about the Potency [5] of the same compound?
A: Its Potency is over 46 µM.

Q: What about the Potency [6] of the same compound?
A: The Potency was over 9.22 µM.

Q: And the Potency [7]?
A: Its Potency is “inactive”.

Q: And the Potency [8]?
A: Its Potency is “inactive”.

Q: Which activity change, negative = inhibition [1, 20] does the source give for `O=C1OC(=O)[C@@H]2[C@@H]1[C@@H]1CC[C@H]2O1` here?
A: Its activity change, negative = inhibition is 4.01% [at 38 µM].

Q: And the Potency [2]?
A: Its Potency is “inactive”.

Q: What about the activity change, negative = inhibition [3] of the same compound?
A: Its activity change, negative = inhibition is 5.96% [at 38 µM].

Q: What about the activity, negative = inhibition [4, 20] of the same compound?
A: Its activity, negative = inhibition is -11.3% [at 38 µM].

Q: What about the Potency [5] of the same compound?
A: The Potency was over 46 µM.

Q: And the Potency [6]?
A: The Potency was over 46 µM.

Q: What about the Potency [7] of the same compound?
A: The Potency was “inactive”.

Q: And the Potency [8]?
A: Its Potency is “inactive”.

Q: What about the outcome [9] of the same compound?
A: Its outcome is “inactive”.

Q: And the Potency [10]?
A: The Potency was “inactive”.

Q: What about the Potency [11] of the same compound?
A: Its Potency is “inactive”.

Q: What about the Potency [12] of the same compound?
A: The Potency was “inactive”.

Q: And the Potency [13]?
A: The Potency was “inactive”.

Q: And the outcome [14]?
A: Its outcome is “inactive”.

Q: What about the outcome [15] of the same compound?
A: Its outcome is “inactive”.

Q: What about the outcome [16] of the same compound?
A: Its outcome is “inactive”.

Q: What about the Potency [17] of the same compound?
A: Its Potency is “inactive”.

Q: Which results are given for `CN1[C@@H]2CC[C@H]1CC(OC(=O)[C@@H](CO)c1ccccc1)C2` (some centres not stated)?
A: activity change, negative = inhibition ([1]; at 17.2 µM (top of the series)): -0.827% and 1.39%; activity change, negative = inhibition ([1]; at 38 µM (top of the series)): 10.7% and -6.14%; activity change, negative = inhibition [3]: -38.1% [at 17.2 µM] (active); activity, negative = inhibition ([4]; at 17.2 µM (top of the series)): 10.3% and 3.29%; activity, negative = inhibition ([4]; at 38 µM (top of the series)): 27.8% and 8.42%; Potency [7]: inactive; outcome [18]: inactive; outcome [14]: inactive; outcome [15]: inactive; outcome [16]: inactive; Potency [17]: inactive

Q: For `C[N+]1(NCC[N@@+]2(C)CCc3ccccc3C2)CCCCC1`, which activity change, negative = inhibition [1, 20] is on record?
A: The activity change, negative = inhibition was -4.59%.

Q: And the Potency [2]?
A: The Potency was “inactive”.

Q: What about the activity change, negative = inhibition [3] of the same compound?
A: The activity change, negative = inhibition was -23.2%.

Q: What about the activity, negative = inhibition [4, 20] of the same compound?
A: Its activity, negative = inhibition is 7.24%.

Q: What about the Potency [5] of the same compound?
A: Its Potency is over 46 µM.

Q: And the Potency [6]?
A: Its Potency is over 9.22 µM.

Q: What about the Potency [7] of the same compound?
A: Its Potency is “inactive”.

Q: What about the Potency [8] of the same compound?
A: Its Potency is “inactive”.

Q: For `N#CCCn1c(=O)c(-c2ccccc2)nc2cnc(N3CCNCC3)nc21`, which Potency [19] is on record?
A: The Potency was over 11.4 µM.

Q: And the Potency [5]?
A: The Potency was over 9.22 µM.

Q: What about the Potency [6] of the same compound?
A: The Potency was over 46 µM.

Q: And the Potency [7]?
A: Its Potency is “inactive”.

Q: What about the Potency [8] of the same compound?
A: The Potency was “inactive”.

Q: What does the source list for `N[C@@H](CSC(=O)c1ccccc1)C(=O)O`?
A: activity change, negative = inhibition [1, 20]: -5.26%; Potency [2]: inactive; activity change, negative = inhibition [3]: 3.72%; activity, negative = inhibition [4, 20]: 4.69%; Potency [5]: > 46 µM; Potency [6]: > 9.22 µM; Potency [7]: inactive; Potency [8]: inactive
